Screening results (PubChem BioAssay)
In the library only some 9.6% were active in any assay of this set; here they are far more common.
Cav3 T inh: Cav3.2 calcium influx blockers – cell-based, Fluo-4 calcium fluorescence, FDSS, MLSMR library, primary screen; AID 449739, 2010; 100,000 compounds, 4% hits; B-score at 10 µM; Voltage-dependent T-type calcium channel subunit alpha-1H (Homo sapiens), O95180; Cav3.2-expressing cells; hits give low values;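 active = single-dose well whose peak fluorescence ratio is a statistical outlier from its plate by either plate-standardised score or position-corrected B-score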
PLAP act: PLAP enzyme activators, biochemical, luminescence, HTS; Alkaline phosphatase, placental type (Homo sapiens), P05187; purified PLAP enzyme, luminescent substrate read-out; hits give high values; activation fold at 20 µM; 96,000 compounds, 1.2% hits; AID 696, 2007; in the data active = activation fold above about 2
Target sequence (P05187 whole entry, looked up): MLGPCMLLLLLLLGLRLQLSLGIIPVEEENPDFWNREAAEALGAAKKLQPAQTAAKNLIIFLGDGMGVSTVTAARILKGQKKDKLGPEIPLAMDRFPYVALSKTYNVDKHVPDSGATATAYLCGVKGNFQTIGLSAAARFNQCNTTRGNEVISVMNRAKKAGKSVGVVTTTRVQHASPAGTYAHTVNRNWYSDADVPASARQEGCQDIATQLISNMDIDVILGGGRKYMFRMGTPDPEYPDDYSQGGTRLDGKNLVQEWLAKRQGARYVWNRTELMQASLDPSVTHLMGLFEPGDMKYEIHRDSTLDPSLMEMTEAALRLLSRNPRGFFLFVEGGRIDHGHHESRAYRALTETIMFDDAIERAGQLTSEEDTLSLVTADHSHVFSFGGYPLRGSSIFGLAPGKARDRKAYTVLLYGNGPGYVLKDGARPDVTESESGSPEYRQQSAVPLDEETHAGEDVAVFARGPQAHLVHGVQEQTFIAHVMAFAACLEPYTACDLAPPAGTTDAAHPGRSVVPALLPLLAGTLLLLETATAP
hDAT+cocaine: changed hDAT dopamine uptake under cocaine IC80, either direction, primary screen, cocaine antagonist project, cell-based, LLC-PK1 hDAT, [14C]-dopamine uptake, MLSMR | LLC-PK1 hDAT cells, [14C]-dopamine uptake with cocaine IC80; actives deviate in either direction | AID 449768, 2010 | 110,000 compounds, 1.3% hits | B-score at 10 µM | Sodium-dependent dopamine transporter (Homo sapiens), Q01959;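 active = Z score or B-score, a plate-position-corrected score, falls beyond the plate's 99.7% confidence bounds, in either direction; inactive = both scores lie inside the 99.7% bounds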;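 note: scored against the spread of the other compound wells on the same plate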
PostGolgi yeast: phenotypic screen on post-Golgi transport, primary screen. post-Golgi transport phenotypic cell assay. 98,000 compounds, 0.9% hits. inhibition, % at 10 µM. AID 739, 2007;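 note: yeast cells grown in 1536-well plates; yeast grown about 18 h at 30C before absorbance read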
PostGolgi ctrl: growth inhibition of yeast control strain, primary screen, counter-screen for post-Golgi transport modulator project; efflux-deficient yeast background strain, growth absorbance A615, 16 h; inhibition, % at 10 µM; 98,000 compounds, 5% hits; AID 738, 2007
The depositor's hits bear a star; / = no result shown. Cut-off read from the data, not from the text of the source, unless noted: active = inhibition above about 30%; inactive = the rest.

SMILES	Cav3 T inh	PLAP act	hDAT+cocaine	PostGolgi yeast	PostGolgi ctrl
COc1ccc2c(c1)C1=NN(/C(C)=C\C(C)=O)C(c3ccccc3)C1CC2 (stereo not given)	-0.11	/	1.9	/	/
CCN(CC)S(=O)(=O)c1csc(C(=O)NCc2ccccc2)c1	-0.41	1	2.6*	-5	3
CCCC(O)(CCN1CCOCC1)c1ccc(Br)cc1 (stereo not given)	-0.16	1.4	0.011	3	6
Cc1nn(Cc2ccc(Cl)c(Cl)c2)c(C)c1NC(=O)c1cc(CC(C)C)on1	-8.6*	1.1	-0.04	-1	11
COc1ccccc1NS(=O)(=O)c1cccc(C(=O)OCC(=O)Nc2cc(C)on2)c1	-4.8*	1	0.31	-2	28
CCN(CC)S(=O)(=O)c1ccc(/C(O)=C(\C#N)c2nc3ccccc3n2C)cc1	-0.025	1.9	1.7	-2	6
C=CCn1c(SCCCc2ccccc2)nc2c1c(=O)[nH]c(=O)n2C	/	1.3	/	6	30
Cc1ccc(S(=O)(=O)C/N=C(/NC(=S)N(c2ccccc2)c2ccccc2)c2ccccc2)cc1	-2.8	1	1.1	-1	28
Cc1cc(C)cc(NC(=S)NCc2ccc3c(c2)OCO3)c1	-4.8*	/	-0.64	/	/
O=C(CC1CCCCC1)c1c(O)c2ccccc2oc1=O	-7.6*	0.9	-0.013	0	9
CCOC(=O)C1=NN(c2ccccc2)C(c2ccccc2)CC1=O (stereo not given)	0.028	/	-0.93	/	/
CCCCNc1nc2ccccc2[nH]1	1.1	2.7*	-0.046	10	-2
CCN1c2ccccc2-c2nc3ccccc3n2C1c1ccncc1 (stereo not given)	-0.82	1.4	-1.2	-14	10
O=C(O)CCSc1nc2ccccc2s1	0.6	0.9	-0.29	0	13
O=C(Nc1ccc(Cl)cc1)Nc1cccnc1	0.15	1.1	-2.3*	0	7
Cc1ccc(-n2c(SCc3ccc(C#N)cc3)nnc2-c2ccccn2)cc1	0.85	1.6	-7.7*	-5	19
Oc1ccc(C(c2nnnn2C2CCCC2)N2CCc3ccccc3C2)cc1 (stereo not given)	-6.9*	1.2	-0.0038	4	0
N#CCSc1nc2c(c(=O)n1Cc1ccco1)C1(CCCC1)Cc1ccccc1-2	-6.2*	0.9	0.19	/	/
CCOC(=O)C(CC)(CC)C(=O)/C=C/c1ccc(Br)cc1	0.76	0.9	0.024	-3	27
Cc1cccc(-c2noc(CN(C(=O)c3ccc(Br)o3)C(C)C)n2)c1	-4.7*	1.1	1.8*	-2	33*
Brc1ccc(-c2noc3c2-c2nc(-c4ccccc4)sc2CC3)cc1	0.98	/	-2.9	/	/
Cc1cnc(C(=O)Nc2nccs2)cn1	0.92	1.4	-0.84	-2	-1
Cc1oc(-c2ccc(Cl)cc2)nc1CN1CCC(C(=O)N2CCN(Cc3ccccc3)CC2)CC1	/	1.7	/	-13	33*
CCSc1nnc([C@H](C)NC(=O)OC(C)(C)C)o1	-0.72	1	-0.49	-3	-6
COc1ccc(OC)c(C(c2nnnn2Cc2ccccc2)N2CCN(C)CC2)c1 (stereo not given)	0.056	1.4	-0.43	6	36*
SMILES	Cav3 T inh	PLAP act	hDAT+cocaine	PostGolgi yeast	PostGolgi ctrl
COC(=O)C(NS(C)(=O)=O)(c1c(C)[nH]c2ccccc12)C(F)(F)F (stereo not given)	/	1	/	-3	1
Cc1ccc(C(=O)OCc2ccc3c(c2)OCO3)cc1S(=O)(=O)N1CCCCC1	-4.1*	1.1	0.2	-6	17
CN(C(=S)NC(=O)CCCOc1ccc(Cl)cc1Cl)c1ccccc1	-3.7*	1.1	1.1	0	7
Cc1csc(NC(C)c2nc3cc(Cl)c(N4CCCCC4)cc3n2CCOCCO)n1 (stereo not given)	0.22	/	-0.77	/	/
COc1ccc(-c2ncncc2-c2csc(C)n2)c(O)c1OC	1.6	1.3	-0.7	7	4
Cc1cc2ncn(/N=C/c3ccc(-c4ccccc4)o3)c2cc1C	0.79	1	0.82	-5	4
CCCS(=O)(=O)N1CCC(C(=O)NCCCN(CC)c2cccc(C)c2)CC1	0.25	1.1	0.85	2	-8
COc1cccc(Nc2nnc(SCC(=O)N(CC(C)C)CC(C)C)s2)c1	-7.2*	0.9	1.3	-6	16
